Our source for the activity (Tm shift, normalised) values is PubChem BioAssay AID651658 (Broad Institute, 2012).

Screen size: about 340,000 compounds; about 5,100 (1.5%) were called active. This is one part of a sample in which actives are shown more often than they occur. Unmarked numbers belong to inactive results.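 How the source made its calls: active means mean Tm shift, scaled 0 neutral to 100 positive control, at about 1.3% or above, every replicate too (limit read from the data); inconclusive means no clear call, values can overlap the other calls; inactive means the rest.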

This assay deals with Fibroblast growth factor 22 (Homo sapiens) (UniProt Q9HCT0). The assay can be described thus: FGF22 ligand-induced thermal stabilization – biophysical, thermal shift, single point, FGF22 synaptogenesis inhibitor project, primary screen (AID 651658). Particulars: recombinant FGF22 thermal shift, SYPRO orange fluorescence; at 9.99 µM; stronger effect = higher value; percent of sucrose octasulfate shift, DMSO zero.
Fibroblast growth factor 22 (Homo sapiens), sequence (Q9HCT0 whole entry, looked up): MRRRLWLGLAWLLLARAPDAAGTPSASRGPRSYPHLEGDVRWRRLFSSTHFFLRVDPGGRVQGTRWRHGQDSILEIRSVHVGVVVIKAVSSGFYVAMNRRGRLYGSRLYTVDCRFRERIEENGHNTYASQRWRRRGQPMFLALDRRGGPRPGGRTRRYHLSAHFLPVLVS
For the compound `CS(=O)(=O)Nc1cccc(C2=NN(S(=O)(=O)c3ccccc3)C(c3cccs3)C2)c1` (stereo unspecified), the activity (Tm shift, normalised) was 0.242%.
The result for `C[C@H](CO)N1C[C@H](C)[C@@H](CN(C)Cc2ccc(C(=O)O)cc2)Oc2ccc(NC(=O)Cn3cnnn3)cc2CC1=O` reads -0.125%.
Regarding `O=C(Nc1cccc(Cl)c1)c1cc([N+](=O)[O-])ccc1N1CCN(CCO)CC1`, the activity (Tm shift, normalised) is 0.039%.
On to `COc1cc(C(=S)NCc2ccccc2)cc(Br)c1O`, for which the activity (Tm shift, normalised) is 44.4% (active).
As for `COc1ccc(F)c(-c2nc(CN3CCC(c4ccccc4)CC3)c(C)o2)c1`, the activity (Tm shift, normalised) is 0.157%.
On to `O=C1c2ccccc2S(=O)(=O)c2cc(N3CCN(c4ccccn4)CC3)ccc21`, for which the activity (Tm shift, normalised) was 0.041%.
The result for `COc1ccc2c3c(n(C)c2c1)[C@@H](CO)N(C(=O)c1cnccn1)CC31CCN(C(C)=O)CC1` reads -0.238%.
For `O=C(CSc1nn(-c2ccc(F)cc2)c(=S)s1)NC1CCS(=O)(=O)C1` (stereo unspecified), the activity (Tm shift, normalised) is 0.458%.
Take `O=C(Cc1cccs1)N/N=C/c1ccc(OCc2ccccc2)cc1`: the activity (Tm shift, normalised) was 0.285%.
As for `O=c1cnnc(Nc2ccccc2F)[nH]1`, the figure is 43.4% (active).
The result for `C[C@H](O)C#Cc1ccc2c(c1)O[C@H](CN(C)Cc1ccccn1)[C@H](C)CN([C@H](C)CO)S2(=O)=O` reads -0.169%; that for `O=C(c1ccncc1)N1C[C@@H]2[C@H](c3ccccc31)[C@H](CO)N2C(=O)c1ccncc1`, 1.08%; that for `COCC(=O)Nc1ccc2c(c1)OC[C@H](C)N(Cc1ccccc1)C[C@H](C)[C@@H](OC)CN(C)C2=O`, -0.276%.
As to `Cc1ccc(NC(=O)O/N=C/c2cccc([N+](=O)[O-])c2)cc1`, the activity (Tm shift, normalised) was 1.7% (active).
As for `COc1cccc(CN2CC3(CN(Cc4ccccn4)C3)c3c([nH]c4cc(OC)ccc34)[C@@H]2CO)c1`, the figure is 0.052%.
Regarding `Cc1nc2ccc(NC(=O)c3cccc(S(=O)(=O)N4CCOCC4)c3)cc2s1`, the activity (Tm shift, normalised) is 1.04%.
Consider `CN(C)CC(=O)N1[C@@H](CO)[C@H](c2ccccc2)C12CN(C(=O)c1cccc(F)c1)C2`, for which the activity (Tm shift, normalised) was 0.354%.
With `O=C(C[C@@H]1CC[C@@H]2[C@H](COC[C@@H](O)CN2Cc2ccccc2)O1)NCCc1ccccc1`, the activity (Tm shift, normalised) was -0.247%.
Turning to `C[C@@H]1CCCCO[C@H](CN(C)Cc2ccccc2)[C@@H](C)CN([C@H](C)CO)C(=O)c2cc(NC(=O)Cc3ccccc3)ccc2O1`, the activity (Tm shift, normalised) is 0.467%.
Turning to `CCCC(=O)Nc1ccc2c(c1)C(=O)N(C)C[C@H](OC)[C@@H](C)CN[C@H](C)CO2`, the activity (Tm shift, normalised) was -0.019%.
Consider `Cn1c2ccccc2c(=O)c2c(O)cccc21`, for which the activity (Tm shift, normalised) was 43.7% (active).
